# Reference: ChEMBL document CHEMBL3988442, “University of Dundee, Small-Polar-MMV Screening Library” (2021)
# About 960 (1.5%) of roughly 66,000 compounds showed an effect of 50% or more. The sample holds strong results, similar compounds and a random draw of the others, so the mix is not that of the screen.
# System: Trypanosoma brucei
# Assay: Trypanosoma brucei 72 hour study
# Format: functional, organism-based
# Set-up: scale not given: in the data most compounds retested in dose-response had high values
smiles,measurement,setting,value
O=C(O)C(F)(F)F.O=C(c1cscn1)N1CCC2(CN(Cc3ccsc3)C2)C1,Percent Effect,"30 µM, 30.03 µM",-41.53%
Cc1cc(CN2CCC(CNS(=O)(=O)c3ccc(Br)s3)CC2)c(C)o1,Percent Effect,"30.3 µM, […]",55.92%
O=C(O)C(F)(F)F.O=S(=O)(c1cccs1)N1CCCC2(COCCN(c3cccnc3)C2)C1 (stereo not given),Percent Effect,"30.3 µM, […]",53.4%
FC1(F)CCN(Cc2ccccn2)CC12CCN(c1ncccn1)C2.O=C(O)C(F)(F)F (stereo not given),Percent Effect,"30.3 µM, […]",-64.14%
CCc1ccc(-c2cc(C(F)(F)F)nc(N3CCC(N)CC3)n2)cc1,Percent Effect,"30.3 µM, […]",100.3%
CN(C)C(=O)COC[C@@H]1CC[C@H]2[C@H](CCN2c2ncccn2)O1.O=C(O)C(F)(F)F,Percent Effect,"30 µM, 30.03 µM",-8.509%
CCN1CCCc2cc(-c3cncn3C(C)CN3CCOCC3)ccc21.Cl (stereo not given),Percent Effect,"30.3 µM, […]",-9.571%
c1ccc2c(c1)CCN(c1nc(-c3ccncc3)nc3c1CCNC3)C2,Percent Effect,"30 µM, 30.03 µM",-16.52%
Cc1n[nH]c(C)c1CCC(=O)N1CCC(O)(CN2CCOCC2)C1 (stereo not given),Percent Effect,"30.3 µM, […]",-4.476%
COCCNC(=O)[C@H]1C[C@@H]2CCN(c3ccccc3)C[C@H]2O1.O=C(O)C(F)(F)F,Percent Effect,"30.3 µM, […]",-28.03%
COCC1N(S(=O)(=O)c2cn(C)cn2)[C@H]2CC[C@]1(O)CC2 (stereo not given in full),Percent Effect,"30.3 µM, […]",-23.23%
COCC(=O)NC[C@]12COC[C@H]1CN(Cc1ccc3c(c1)OCO3)C2.O=C(O)C(F)(F)F,Percent Effect,"30.3 µM, […]",5.113%
Cc1cccc(CNC2CCCc3c2cnn3Cc2ccccc2)c1.Cl (stereo not given),Percent Effect,"30.3 µM, […]",96.36%
COc1ccc(CNC(=O)NCc2c(C)cc(C)[nH]c2=O)cc1,Percent Effect,"30 µM, 30.03 µM",50.39%
Cc1sc(CN)nc1-c1ccc(Cl)cc1.Cl,Percent Effect,"30 µM, 30.03 µM",-33.68%
O=C(NCCCNc1ccc(C(F)(F)F)cn1)c1ccc(F)cc1,Percent Effect,10 µM,-67.47%
Cc1nc(CCN2CCC(Oc3ccccc3F)CC2)cs1,Percent Effect,"30.3 µM, […]",-2.649%
Cc1nc(C)c(CCN2CCC(Oc3ccccc3F)CC2)s1,Percent Effect,"30.3 µM, […]",55.32%
Cc1nc(CCN2CCC(Oc3ccccc3F)CC2)c(C)s1,Percent Effect,"30.3 µM, […]",14.09%
O=C(O)C(F)(F)F.O=C(O)C(F)(F)F.O=C1NC2(CCN(Cc3ccsc3)CC2)CC1c1ccncc1 (stereo not given),Percent Effect,"30 µM, 30.03 µM",34.47%
CC(C)n1c(=O)nc2n1C(=O)N(c1ccc(F)cc1)C2,Percent Effect,"30 µM, 30.03 µM",24.9%
COc1cc(Cl)cc(CN2CCCC(N3CCCC3)C2)c1OC (stereo not given),Percent Effect,"30 µM, 30.03 µM",-17.8%
c1cnc(-c2nc(CN3CCn4c(nnc4C4CC4)C3)cs2)nc1,Percent Effect,"30 µM, 30.03 µM",1.717%
c1sc(C2CCCC2)nc1CN1CCn2c(nnc2C2CC2)C1,Percent Effect,"30 µM, 30.03 µM",-23.12%
c1sc(C2CCCCC2)nc1CN1CCn2c(nnc2C2CC2)C1,Percent Effect,"30.3 µM, […]",99.05%
Cc1ccsc1C(=O)N1CCCC(c2[nH]ncc2S(C)(=O)=O)C1 (stereo not given),Percent Effect,"30.3 µM, […]",-15.29%
Cc1csc(C(=O)N2CCCC(c3[nH]ncc3S(C)(=O)=O)C2)c1 (stereo not given),Percent Effect,"30.3 µM, […]",68.17%
Cc1ccc(C(=O)N2CCCC(c3[nH]ncc3S(C)(=O)=O)C2)s1 (stereo not given),Percent Effect,"30.3 µM, […]",-30.56%
COCCN1CCC2(CC1)CN(C(=O)c1cccs1)CCO2.O=C(O)C(F)(F)F,Percent Effect,"30.3 µM, […]",-16.53%
CN(C)CCO[C@H]1CN(C(=O)c2cccs2)[C@@H]2COC[C@H]12.O=C(O)C(F)(F)F,Percent Effect,"30 µM, 30.03 µM",4.197%
CC(Nc1nc2c(cnn2C)c(=O)[nH]1)c1ccc2c(c1)CCCC2 (stereo not given),Percent Effect,"30.3 µM, […]",35.38%
CCC(=O)Nc1ccc(C(C)Nc2nc3c(cnn3C)c(=O)[nH]2)cc1 (stereo not given),Percent Effect,"30.3 µM, […]",99.39%
CC(C)Sc1ccc(C(C)Nc2nc3c(cnn3C)c(=O)[nH]2)cc1 (stereo not given),Percent Effect,"30.3 µM, […]",62.45%
Cc1ccc(C(C)N(C)Cc2nc3c(cnn3C)c(=O)[nH]2)cc1 (stereo not given),Percent Effect,"30 µM, 30.03 µM",18.7%
CC(Nc1nc2c(cnn2C)c(=O)[nH]1)c1ccc(F)cc1 (stereo not given),Percent Effect,"30.3 µM, […]",-23.37%
CC(Nc1nc2c(cnn2C)c(=O)[nH]1)c1ccccn1 (stereo not given),Percent Effect,"30.3 µM, […]",-31.46%
CSCC[C@H](N)c1nnc(SCC(=O)Nc2ccc(Br)cc2)o1.Cl,Percent Effect,"30 µM, 30.03 µM",-43.15%
CC(CNC(=O)c1ccc(F)cc1I)N1CCCC1 (stereo not given),Percent Effect,"30.3 µM, […]",0.5476%
COCCC(=O)NCCn1nc(C2CCNC2)c2cccnc21.Cl (stereo not given),Percent Effect,"30.3 µM, […]",-11.01%
Cc1nc(CN2CCC(O)(c3ccccc3F)CC2)c2ccccn12.O=C(O)CC(O)(CC(=O)O)C(=O)O,Percent Effect,"30.3 µM, […]",-5.12%
Cc1cccc(C)c1NC(=O)c1cc(S(N)(=O)=O)c(C)o1,Percent Effect,"30 µM, 30.03 µM",-12.34%
Cc1nccc(CNC(=O)NCCOc2ccc(F)c(F)c2)n1,Percent Effect,"30.3 µM, […]",8.406%
Cc1nc(C2(O)CCCNCC2)sc1CCOc1ccc(F)c(F)c1.Cl (stereo not given),Percent Effect,"30.3 µM, […]",101.7%
Cn1cc(CNC(=O)NCCOc2ccc(F)c(F)c2)cn1,Percent Effect,"30 µM, 30.03 µM",-10%
Cc1cc(CNC(=O)NCCOc2ccc(F)c(F)c2)on1,Percent Effect,"30 µM, 30.03 µM",-38.02%
CC1(C(=O)NCc2cccnc2Oc2ccc(F)c(F)c2)CCCNC1 (stereo not given),Percent Effect,"30 µM, 30.03 µM",-31.1%
CCC(CN1CCCC1)NC(=O)Cc1c(C)[nH]c2c(C)cc(C)cc12.O=C(O)CC(O)(CC(=O)O)C(=O)O (stereo not given),Percent Effect,"30.3 µM, […]",9.843%
Cc1ccc(CN2CCCn3nnc(COCC4CC4)c3C2)s1.O=C(O)C(F)(F)F,Percent Effect,"30 µM, 30.03 µM",22.43%
CN(C)CCCN(Cc1ccco1)Cc1ccnn1C1CCCCO1.O=C(O)CC(O)(CC(=O)O)C(=O)O (stereo not given),Percent Effect,"30.3 µM, […]",-21.72%
O=C(O)C(F)(F)F.O=C(c1ccncc1)N1CCOC2(CCCN(c3nncs3)C2)C1 (stereo not given),Percent Effect,"30.3 µM, […]",-64.64%
CN(C)S(=O)(=O)N1CCC(c2cccc(Cc3ccccc3Cl)n2)CC1,Percent Effect,"30.3 µM, […]",-38.96%
Cc1ccc(-c2nc(CN(Cc3cccs3)CC3CCCO3)no2)cc1 (stereo not given),Percent Effect,10 µM,-10.74%
same,Percent Effect,"30.3 µM, […]",9.515%
Cc1ncoc1C(=O)N1C[C@H]2CCC[C@@]2(COCc2cccnc2)C1.O=C(O)C(F)(F)F,Percent Effect,"30 µM, 30.03 µM",18.22%
Cn1nnc2c1CCN(CC1CC1)C2COCc1ccccc1.O=C(O)C(F)(F)F (stereo not given),Percent Effect,"30 µM, 30.03 µM",17.54%
CO[C@@H]1CC[C@H]2[C@H]1OCCN2Cc1ccc(F)c(F)c1.O=C(O)C(F)(F)F,Percent Effect,"30.3 µM, […]",-7.78%
CC(C)NC(=O)N1CCOC2(CCCN(c3ncccc3F)C2)C1.O=C(O)C(F)(F)F (stereo not given),Percent Effect,"30.3 µM, […]",-41.85%
Cc1ccc(CN2CCOC3(CCCN(c4cccc(F)c4)C3)C2)o1.O=C(O)C(F)(F)F.O=C(O)C(F)(F)F (stereo not given),Percent Effect,"30.3 µM, […]",98.9%
Cc1nc(-c2ccccc2)cc(C2CCNCC2)n1.Cl,Percent Effect,"30.3 µM, […]",-24.18%
O=C(Nc1cccnc1)[C@H]1C[C@@H]2CN(Cc3ccc(F)cc3)C[C@H]1O2,Percent Effect,"30.3 µM, […]",-89.84%
Fc1ccc(-c2cnc(C3CCNCC3)cn2)cc1,Percent Effect,"30.3 µM, […]",58.37%
CC(C)c1cc(C2CCN(C(=O)Cn3cnc4ccccc43)CC2)[nH]n1,Percent Effect,"30 µM, 30.03 µM",-44.45%
COc1cc(CCC(=O)N2CCC(c3cc4ncccc4[nH]3)CC2)on1,Percent Effect,"30.3 µM, […]",13.01%
Cn1ccc(CN2CCC3(CCCN3CC3CC3)CC2)n1.O=C(O)C(F)(F)F.O=C(O)C(F)(F)F,Percent Effect,"30.3 µM, […]",-89.65%
CSc1nccc(N2C[C@@H](CN3CCCCC3)[C@@H](CO)C2)n1,Percent Effect,"30.3 µM, […]",-9.185%
c1ncc2c(n1)CN(c1ncnc3[nH]ccc13)CC2,Percent Effect,"30 µM, 30.03 µM",-32.45%
CN(C)c1cccc(C2CCCN2Cc2nnnn2C2CC2)c1 (stereo not given),Percent Effect,"30 µM, 30.03 µM",-5.59%
CCSc1cncc(N2CCC(C(=O)Nc3ccccn3)CC2)n1,Percent Effect,"30.3 µM, […]",12.36%
COCCN1C2(CCN(Cc3nccs3)C2)c2ccccc2S1(=O)=O.O=C(O)C(F)(F)F (stereo not given),Percent Effect,"30.3 µM, […]",-203.3%
Cn1cnnc1S(=O)(=O)C1CCN(S(=O)(=O)c2ccc(F)c(Cl)c2)CC1,Percent Effect,"30 µM, 30.03 µM",73.39%
Cn1ccnc1C(=O)N[C@@H]1CN(CC2CCOCC2)[C@@H]2CCCO[C@@H]21.O=C(O)C(F)(F)F,Percent Effect,"30.3 µM, […]",-79.05%
O=C(Nc1ccccc1Cl)N1CCN(CC2CC2)[C@@H]2CS(=O)(=O)C[C@@H]21,Percent Effect,"30 µM, 30.03 µM",-39.32%
Cl.O=C(Nc1cccc(F)c1)C1=NOC2(CCNCC2)C1,Percent Effect,"30.3 µM, […]",-7.13%
CC(C)NC(=O)N1CC[C@H]2N(C)CC[C@@]2(C(=O)Nc2cccnc2)CC1,Percent Effect,"30.3 µM, […]",-97.82%
CCC(=O)NCC(c1ccc(SC)cc1)N1CCc2sccc2C1 (stereo not given),Percent Effect,"30.3 µM, […]",-2.044%
Cc1noc([C@@H]2CC[C@@H]3[C@@H](CCN3c3nnc(C)s3)O2)n1.O=C(O)C(F)(F)F,Percent Effect,"30.3 µM, […]",-92.4%
Cc1n[nH]cc1CNC1(Cc2ccc(Br)cc2)CCCCC1,Percent Effect,"30.3 µM, […]",80.83%
CCN(CC)Cc1cc(=O)n2c(n1)CN(C(=O)c1ccc[nH]1)CCC2,Percent Effect,"30.3 µM, […]",11.69%
O=C(NCC1CCOCC1)[C@H]1C[C@@H]2CCN(c3nncs3)C[C@@H]2O1.O=C(O)C(F)(F)F,Percent Effect,"30.3 µM, […]",-23.29%
Cc1ccc(-c2nnc(CN3CC(n4cc(C)cn4)C3)o2)cc1,Percent Effect,"30 µM, 30.03 µM",-4.601%
CN(C)CCN1CCCC12CCN(Cc1nccn1C)CC2.O=C(O)C(F)(F)F.O=C(O)C(F)(F)F.O=C(O)C(F)(F)F,Percent Effect,"30.3 µM, […]",-91.45%
N#Cc1cn(C2CC2)c(=O)n(Cc2cc(-c3cccs3)on2)c1=O,Percent Effect,"30.3 µM, […]",-130.2%
O=C(Cc1cccnc1)NC1COc2ccccc2C1=O (stereo not given),Percent Effect,"30.3 µM, […]",-65.37%
Cc1noc([C@]23COC[C@H]2CN(C(=O)CN(C)C)C3)n1.O=C(O)C(F)(F)F,Percent Effect,"30.3 µM, […]",106.1%
Cc1ccc(N2CCC(c3cc(Cc4ccccc4)n[nH]3)CC2)nn1,Percent Effect,"30.3 µM, […]",-45.15%
O=C(c1cnn(-c2ccccc2F)c1)N1CCN(CCO)CC1,Percent Effect,"30 µM, 30.03 µM",1.358%
Cc1ncoc1C(=O)N1CCn2c(COCC3CC3)cnc2C1C (stereo not given),Percent Effect,"30.3 µM, […]",10.54%
c1ncn(CC2CCCN(Cc3noc(C4CC4)n3)C2)n1 (stereo not given),Percent Effect,"30.3 µM, […]",-10.36%
Br.Cc1ccc(N(CC(=O)c2ccc(Br)cc2)C2=NCCCCC2)cc1,Percent Effect,"30 µM, 30.03 µM",102.1%
O=C(O)CCn1ccc2c(nnc3c(-c4ccc(F)cc4)cnn32)c1=O,Percent Effect,"30 µM, 30.03 µM",-41.42%
